# Measured potencies and affinities stand elsewhere. Unmarked numbers belong to inactive results. Activity calls are given as the source filed them.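 The calls were made as follows: active = a fitted half-maximal concentration no higher than twice the top valid tested dose, with signal falling as cells die; inconclusive = flat curve between -70% and -30%, or poor fit; inactive = the rest, including signal rising instead of falling.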
# Test: viability loss in HeLa cells – cell-based, ATP luminescence, cherry-pick samples, cytotoxicity control, dose response (AID 687004);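 also: 0% = neutral control median and -100% = staurosporine 10 µM control median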
# Settings: ATP luminescence (CellTiter-Glo), 48 h; series mostly up to 26 µM; activity change, negative = cytotoxicity: at the top concentration
Structure (SMILES),"activity change, negative = cytotoxicity",outcome
COc1ccccc1NC(=O)c1cn(C)c(=O)c2cc(OC)c(OC)cc12,9.62%,–
N#Cc1ccc(C23CC4(C2)[C@H](CN(Cc2ccc(C(F)(F)F)cc2)[C@@H]4c2ccccc2)C3c2ccccc2)cc1 (some centres undefined),2.67%,–
COc1cccc(S(=O)(=O)Nc2ccc3c(c2)[C@H]2C[C@@H](CC(=O)NC4CCCCC4)O[C@@H](CO)[C@H]2O3)c1,16.5% [at 23.5 µM],–
C[C@H](CO)N1C[C@H](C)[C@@H](CN(C)Cc2ccc(Oc3ccccc3)cc2)Oc2ccc(NC(=O)Nc3ccc4c(c3)OCO4)cc2C1=O,-8.68%,–
COc1ccc(NC(=O)c2cn(C)c(=O)c3cc(OC)c(OC)cc23)c(OC)c1,-2.83%,–
CNC[C@H]1Oc2ncc(C#CCC(C)C)cc2C(=O)N([C@H](C)CO)C[C@H]1C,4.39%,–
Cc1ccccc1NC(=O)C(NC1CCCCC1)C(C)C (centres undefined),5.4%,–
C[C@H]1CN([C@@H](C)CO)C(=O)c2cc(C#CC3(O)CCCC3)cnc2O[C@@H]1CN(C)Cc1cccnc1,6.52%,–
CO[C@@H]1CN(C)C(=O)c2ccc(NS(=O)(=O)c3ccc(Oc4ccccc4)cc3)cc2OC[C@H](C)NC[C@H]1C,1.65%,–
CCCNC(=O)[C@H]1[C@H](CO)[C@H]2Cn3c(cccc3=O)[C@@H]1N2C(=O)Nc1cc(F)ccc1F,0.898%,–
O=C(COc1ccc2c(c1)CCC2)NCc1ccccc1,-1.39%,–
COC(=O)C1=C(C)N(Cc2ccccc2)C(=O)N[C@H]1c1cccc(F)c1,–,inactive
Cc1cccc(C)c1NC(=O)C1(NC(=O)C2CCC(=O)N2)CCCCC1 (centres undefined),11.5%,–
C[C@@H]1CN([C@@H](C)CO)C(=O)c2cc(NC(=O)C3CC3)ccc2O[C@H]1CN(C)Cc1ccc2c(c1)OCO2,8.78%,–
COc1cccc(NC(=O)CN2CCN(S(=O)(=O)c3ccc(C(C)C)cc3)CC2)c1,7%,–
Cc1cccc(OCC(=O)NCc2ccc(F)cc2)c1,16.1%,–
COc1ccc(N2CCN(C(=O)CSc3ncnc4c3cnn4-c3ccccc3C)CC2)cc1,0.165%,–
Cc1ccc(S(=O)(=O)N2CC[C@@H]3[C@H](CO)Nc4ccc(-c5ccccc5F)cc4[C@@H]32)cc1,138%,–
C/C=C/c1ccc([C@@H]2[C@@H](C#N)N(S(=O)(=O)c3cccc(F)c3)[C@@H]2CO)cc1,-1.95%,–
COc1cccc(S(=O)(=O)Nc2ccc3c(c2)OC[C@@H](C)NC[C@H](C)[C@@H](OC)CN(C)C3=O)c1,-0.599%,–

Structure (SMILES),"activity change, negative = cytotoxicity",outcome
C[C@H](CO)N1C[C@H](C)[C@H](CN(C)C(=O)NC2CCCCC2)OCCCC[C@H](C)Oc2ccc(NS(=O)(=O)c3cn(C)cn3)cc2C1=O,-7.81%,–
CCNC(=O)CN(c1ccccc1)S(=O)(=O)c1ccc(Cl)cc1,1.51%,–
Fc1ccccc1CNC(=S)NCc1ccc(Cl)cc1,3.52%,–
O=C(CN(c1ccc(F)cc1)S(=O)(=O)c1ccccc1)NC1CC2CCC1C2 (centres undefined),-1.43%,–
O=C(C[C@@H]1CC[C@H](NC(=O)Cc2ccccn2)[C@@H](CO)O1)NCCc1ccccc1,17.4%,–
COc1ccc(NC(=O)CSc2ncnc3c2cnn3Cc2ccccc2)cc1,1.14%,–
CC(C)(C)SCCNC(=O)CN(c1ccccc1)S(=O)(=O)c1ccccc1,13.7%,–
Cc1ccc(-n2ncc3c(SCC(=O)NNC(=O)C(C)C)ncnc32)cc1,7.77%,–
Cc1cc(C)c(NC(=O)CN2CCN3CCCC3C2)c(C)c1 (centres undefined),-3.25%,–
COc1ccc(CN(C)C[C@@H]2Oc3ccc(NS(C)(=O)=O)cc3CC(=O)N([C@H](C)CO)C[C@H]2C)cc1,4.28% [at 23.5 µM],–
CC(C)NC(=O)Nc1ccc2c(c1)C(=O)N([C@H](C)CO)C[C@H](C)[C@H](CN(C)Cc1ccncc1)OCCCC[C@H](C)O2,-2.73%,–
COc1ccc(CN(C)C[C@@H]2Oc3ccc(NC(=O)C4CC4)cc3C(=O)N([C@@H](C)CO)C[C@H]2C)cc1,4.78% [at 23.5 µM],–
CC(NC(=O)COc1ccccc1Cl)c1ccccc1 (centres undefined),9.7%,–
Cc1cccc(C)c1NC(=O)CN(C)C(=O)CC1CC2CCC1C2 (centres undefined),8.78%,–
COc1ccc(C2CC(c3cccs3)=NN2C(=O)c2ccco2)cc1OC (centres undefined),3.51%,–
Cc1cccc(-c2ccc([C@@H]3[C@@H](CO)N4CCCCN(S(=O)(=O)c5ccccc5C)C[C@@H]34)cc2)c1,-9.64%,–
Cc1c(C(=O)NC(=S)Nc2ccc(N3CCOCC3)cc2)cccc1[N+](=O)[O-],-1.09%,–
Cc1c(Cl)cccc1NC(=O)C1NC(=O)CC1c1ccccc1 (centres undefined),9.81%,–
O=c1nc(-c2ccccc2)c2ccccc2[nH]1,3.6%,–
